Where “and” joins values, the source holds several entries; their conditions need not be identical. Equal entries are not always repeated. Calls of active or inactive are those of the source.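 The calls were made as follows, unless noted: active = mean z-score across replicates of 1.96 or higher in either the MELAS or the Rieske mutant cell line; inactive = the rest.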

Assay [1] can be described thus: viability loss with induced miR-34 in A549 – imaging, A549 dox-inducible miR-34, nuclei and caspase counts, primary screen (AID 1347080;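 active = compounds whose cell count with miR-34 switched on is under 0.7 times the count with it off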). Conditions: A549 miR-34 inducible, Hoechst nuclei count, 48 h.
The nature of assay [2]: MELAS cybrid and Rieske KO viability enhancers – cell-based, MELAS cybrids, Rieske KO mouse fibroblasts, CellTiter-Glo, primary screen (AID 1508586).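 Also: z relative to plate mean and SD of compound and empty wells.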 Conditions: low glucose. (In general: Cellular ATP, detected with luciferase, serves as a proxy for viable cell number.)
The mark [3] stands for this setting: stronger effect = lower value, cell number ratio, induced over uninduced.
The mark [4] stands for this setting: measured here: relative caspase fold change +Dox/-Dox.
Setting [5] is: measured here: total cells with miR-34 induction, stronger effect = lower value.
The mark [6] stands for this setting: measured here: total cells without miR-34 induction.
[7] abbreviates: MELAS cybrid survival, CellTiter-Glo 48 h, stronger effect = higher value.
The mark [8] stands for this setting: Rieske KO mouse fibroblast survival, CellTiter-Glo 72 h.
Also: test concentration not given here.

`CC(NC(=O)C(O)c1cc(F)cc(F)c1)C(=O)NC1C(=O)N(C)c2ccccc2-c2ccccc21` (configuration not stated): the fold change was 0.896 (inactive) in assay [1] (setting [3]) and 0.875 in assay [1] (setting [4]). Also, the cell count came to 8040 in assay [1] (setting [5]) and 8970 in assay [1] (setting [6]). Also, the z-score is -0.323 (inactive) in assay [2] (setting [7]) and 1.18 in assay [2] (setting [8]).
Turning to `COC1C[C@H]2CCC(C)[C@@](O)(O2)C(=O)C(=O)N2CCCC[C@H]2C(=O)OC(C(C)CC2CCC(OP(C)(C)=O)C(OC)C2)CC(=O)C(C)C=C(C)C(O)C(OC)C(=O)C(C)CC(C)C=CC=CC=C1C` (some centres not stated), the fold change in assay [1] (setting [3]) is 1.07 (inactive); in assay [1] (setting [4]), 0.835. Moreover, the cell count stood at 4570 in assay [1] (setting [5]) and 4270 in assay [1] (setting [6]). Further, the z-score is 0.709 (inactive) in assay [2] (setting [7]) and 1.92 in assay [2] (setting [8]).
For `CC(C)(O)C1CC[C@@](C)([C@@H]2C(O)C[C@@]3(C)[C@@H]4CC(OC5OC(CO)C(O)C(O)C5O)[C@H]5C(C)(C)C(OC6OCC(O)C(O)C6O)CC[C@@]56C[C@]46CC[C@]23C)O1` (some centres not stated), the fold change in assay [1] (setting [3]) was 0.936 (inactive); in assay [1] (setting [4]) it was 0.796. Also, the cell count in assay [1] (setting [5]) is 9300; in assay [1] (setting [6]), 9940. Also, the z-score in assay [2] (setting [7]) is -0.378 (inactive); in assay [2] (setting [8]), 0.478.
For `CCc1cc2c(cc1CC)CC(NCC(O)c1ccc(O)c3[nH]c(=O)ccc13)C2` (configuration not stated), the fold change in assay [1] (setting [3]) was 1.01 (inactive); in assay [1] (setting [4]) it was 0.491. Moreover, the cell count in assay [1] (setting [5]) turned out to be 7460; in assay [1] (setting [6]), 7410. Also, the z-score was -0.199 (inactive) in assay [2] (setting [7]) and -0.118 in assay [2] (setting [8]).
Regarding `O=C(C=Cn1cnc(-c2cc(C(F)(F)F)cc(C(F)(F)F)c2)n1)N1CC(F)(F)C1`, the values for the fold change in assay [1] (setting [3]) and in assay [1] (setting [4]) were 0.887 (inactive) and 0.422, respectively. Also, the figures for the cell count in assay [1] (setting [5]) and in assay [1] (setting [6]) were 1980 and 2230, respectively. The z-score in assay [2] (setting [7]) is -0.618 (inactive); in assay [2] (setting [8]), -7.49.
In the case of `CCOC(=O)C(CCc1ccccc1)NC(C)C(=O)N1C(=O)N(C)CC1C(=O)O` (configuration not stated), the fold change in assay [1] (setting [3]) was 0.891 (inactive); in assay [1] (setting [4]), 1.39. The cell count in assay [1] (setting [5]) came to 7920; in assay [1] (setting [6]) it was 8880. Moreover, the z-score was 0.163 (inactive) in assay [2] (setting [7]) and -0.0366 in assay [2] (setting [8]).
Turning to `COc1cc(O)cc(C2CC(=O)c3c(O)cc(OC4OC(CO)C(O)C(O)C4OC4OC(C)C(O)C(O)C4O)cc3O2)c1` (configuration not stated), the fold change is 0.921 (inactive) in assay [1] (setting [3]) and 0.443 in assay [1] (setting [4]). Also, the cell count was determined as 8090 in assay [1] (setting [5]) and 8790 in assay [1] (setting [6]). The results for the z-score in assay [2] (setting [7]) and in assay [2] (setting [8]) were -0.19 (inactive) and -0.0453, respectively.
Take `N#CCC(C1CCCC1)n1cc(-c2ncnc3[nH]ccc23)cn1` (configuration not stated): the fold change in assay [1] (setting [3]) was 1.03 (inactive) and 0.94 (inactive); in assay [1] (setting [4]) it was 0.563 and 1.09. The cell count in assay [1] (setting [5]) is 8730 and 7580; in assay [1] (setting [6]) it was 8490 and 8060. In addition, the z-score is -0.347 (inactive) and -0.642 (inactive) in assay [2] (setting [7]); 0.0258 and -0.766 in assay [2] (setting [8]).
Turning to `COC1C(O)CC(=O)OC(C)CC=CC=CC(OC2CCC(N(C)C)C(C)O2)C(C)CC(CC=O)C1OC1OC(C)C(OC2C[C@](C)(O)C(O)C(C)O2)C(N(C)C)C1O` (some centres not stated), the fold change in assay [1] (setting [3]) was 0.934 (inactive); in assay [1] (setting [4]), 0.625. Also, the cell count was found to be 8350 in assay [1] (setting [5]) and 8940 in assay [1] (setting [6]). The z-score was -0.212 (inactive) in assay [2] (setting [7]) and -0.158 in assay [2] (setting [8]).
Turning to `Cc1ccc(C(=O)NCCCCCC(=O)Nc2ccccc2N)cc1`, the fold change is 0.986 (inactive) in assay [1] (setting [3]) and 0.44 in assay [1] (setting [4]). Further, the cell count in assay [1] (setting [5]) was determined as 4890; in assay [1] (setting [6]), 4960. For the same compound, the z-score in assay [2] (setting [7]) was -0.614 (inactive); in assay [2] (setting [8]), -2.
For `CCOC(=O)C(CCc1ccccc1)NC(C)C(=O)N1CCCC1C(=O)O` (configuration not stated), the figures for the fold change in assay [1] (setting [3]) and in assay [1] (setting [4]) were 0.954 (inactive) and 0.968, respectively. The cell count came to 7520 in assay [1] (setting [5]) and 7880 in assay [1] (setting [6]). Further, the figures for the z-score in assay [2] (setting [7]) and in assay [2] (setting [8]) were -0.0746 (inactive) and -0.409, respectively.
Turning to `O=C1C(Cc2ccc(O)cc2)N2C(=O)CCN(C(=O)NCc3ccccc3)[C@H]2CN1Cc1cccc2ccccc12` (some centres not stated), the fold change is 1.06 (inactive) in assay [1] (setting [3]) and 0.528 in assay [1] (setting [4]). The cell count came to 2850 in assay [1] (setting [5]) and 2690 in assay [1] (setting [6]). Further, the values for the z-score in assay [2] (setting [7]) and in assay [2] (setting [8]) were -0.585 (inactive) and -0.172, respectively.
Turning to `CCN1CCN(Cc2ccc(-c3cc4c(NC(C)c5ccccc5)ncnc4[nH]3)cc2)CC1` (configuration not stated), the fold change in assay [1] (setting [3]) was 1.04 (inactive); in assay [1] (setting [4]) it was 0.932. For the same compound, the cell count came to 3430 in assay [1] (setting [5]) and 3280 in assay [1] (setting [6]). The z-score in assay [2] (setting [7]) is -0.0772 (inactive); in assay [2] (setting [8]), 0.518.
As for `COc1ccc(CCc2nc3cc(-c4c(C)noc4C)ccc3n2CC(C)N2CCOCC2)cc1Cl` (configuration not stated), the fold change was 0.88 (inactive) in assay [1] (setting [3]) and 0.277 in assay [1] (setting [4]). The cell count worked out at 7240 in assay [1] (setting [5]) and 8230 in assay [1] (setting [6]). The z-score in assay [2] (setting [7]) is -0.0999 (inactive); in assay [2] (setting [8]), -1.46.
Regarding `CC(=O)O[C@]12COC1CC(O)[C@]1(C)C(=O)C(O)C3=C(C)C(OC(=O)C(O)C(NC(=O)OC(C)(C)C)c4ccccc4)C[C@](O)(C(OC(=O)c4ccccc4)C21)C3(C)C` (some centres not stated), the values for the fold change in assay [1] (setting [3]) and in assay [1] (setting [4]) were 1.04 (inactive) and 0.7, respectively. Besides, the figures for the cell count in assay [1] (setting [5]) and in assay [1] (setting [6]) were 2320 and 2220, respectively. Moreover, the z-score is 6.54 (active) in assay [2] (setting [7]) and -0.0789 in assay [2] (setting [8]).
`CC1=C(C(=O)O)N2C(=O)C(NC(=O)C(N)c3ccccc3)[C@@H]2SC1` (some centres not stated): the fold change is 0.987 (inactive) in assay [1] (setting [3]) and 0.849 in assay [1] (setting [4]). For the same compound, the figures for the cell count in assay [1] (setting [5]) and in assay [1] (setting [6]) were 7060 and 7150, respectively. The z-score is -0.417 (inactive) in assay [2] (setting [7]) and 0.0723 in assay [2] (setting [8]).
On to `CCC(C)(C)c1ccc(CC(C)CN2CC(C)OC(C)C2)cc1` (configuration not stated), for which the fold change in assay [1] (setting [3]) is 0.944 (inactive); in assay [1] (setting [4]) it was 0.765. Further, the cell count stood at 8210 in assay [1] (setting [5]) and 8700 in assay [1] (setting [6]). Further, the z-score in assay [2] (setting [7]) was -0.433 (inactive); in assay [2] (setting [8]), 0.477.
Take `O=C(Oc1cc(S(=O)(=O)c2ccccc2)ccc1[N+](=O)[O-])c1ccc(Cl)cc1`: the fold change in assay [1] (setting [3]) is 0.897 (inactive); in assay [1] (setting [4]) it was 0.914. Further, the cell count in assay [1] (setting [5]) was found to be 8540; in assay [1] (setting [6]), 9520. Also, the z-score in assay [2] (setting [7]) is -0.507 (inactive); in assay [2] (setting [8]), -2.16.
In the case of `CC1C[C@@H]2[C@@H](C(O)C[C@@]3(C)[C@H]2CC[C@@]3(O)C(=O)CO)[C@@]2(C)C=CC(=O)C=C12` (some centres not stated), the fold change was 0.787 (inactive) in assay [1] (setting [3]) and 1.42 in assay [1] (setting [4]). For the same compound, the cell count in assay [1] (setting [5]) is 5500; in assay [1] (setting [6]), 6980. For the same compound, the z-score in assay [2] (setting [7]) is -0.489 (inactive); in assay [2] (setting [8]) it was -0.516.
Regarding `O=C(Nc1ccccc1)Nc1ccc(-c2ccc(C(=O)C3CCCC3C(=O)O)cc2)cc1` (configuration not stated), the fold change in assay [1] (setting [3]) is 0.846 (inactive); in assay [1] (setting [4]), 0.729. Besides, the figures for the cell count in assay [1] (setting [5]) and in assay [1] (setting [6]) were 9210 and 10900, respectively. Also, the figures for the z-score in assay [2] (setting [7]) and in assay [2] (setting [8]) were -0.239 (inactive) and 0.453, respectively.
With `CNC(=O)C(Cc1c[nH]c2ccccc12)NC(=O)C(CC(=O)NO)CC(C)C` (configuration not stated), the fold change in assay [1] (setting [3]) is 0.883 (inactive); in assay [1] (setting [4]), 0.261. The cell count in assay [1] (setting [5]) worked out at 7640; in assay [1] (setting [6]) it was 8650. For the same compound, the z-score in assay [2] (setting [7]) was 0.112 (inactive); in assay [2] (setting [8]), 0.643.
With `Cc1cc(=O)oc2c(C=O)c(O)ccc12`, the fold change is 0.88 (inactive) in assay [1] (setting [3]) and 0.552 in assay [1] (setting [4]). The cell count amounted to 8210 in assay [1] (setting [5]) and 9320 in assay [1] (setting [6]). Besides, the z-score in assay [2] (setting [7]) is -0.241 (inactive); in assay [2] (setting [8]), 0.915.

For the origin of these results see PubChem BioAssay.
